In PubChem BioAssay (NCI):
Compounds without any hit were thinned out: in the full panel of roughly 79,000, 15% have a hit. Active and inactive are the calls of the source. Cut-off read from the data, not from the text of the source: active = growth inhibition above about 70%; inactive = the rest.

Test: NCI Yeast Anticancer Drug Screen. Data for the rad50 strain (AID 155);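 note: 0% = growth of vehicle-only cultures of the same strain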
Conditions: S. cerevisiae rad50 strain growth inhibition; at 11.0 µM; stronger effect = higher value
Procedure, shortened: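 DNA repair mutant yeast, compound exposure, growth read-out; inhibition is taken relative to vehicle.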

Row | Structure (SMILES) | growth inhibition
1 | S=C(S)NN1CCOCC1 | 29% (inactive)
2 | COc1cc2c3c(cccc3c1)C(=O)N(CCN(C)C)C2=O | 29% (inactive)
3 | COC(=O)C1=C(C)NC(C)=C(C(=O)OCCCN2CCC(c3ccccc3)(c3ccccc3)CC2)C1c1cccc([N+](=O)[O-])c1 (stereo not given) | 97% (active)
4 | c1ccc2c(c1)Oc1cccc3cccc-2c13 | 5% (inactive)
5 | CN(C)CCOc1ccc2c(c1)C/C(=C/c1ncc([N+](=O)[O-])n1C)C2=O | 64% (inactive)
6 | Cc1ccc(CCC2=CCCc3c2ccc2ccccc32)cc1 | 0% (inactive)
7 | CNC(=O)OCc1c(COC(=O)NC)c(-c2ccc(Cl)c(Cl)c2)n2c1CCC2 | -37% (inactive)
8 | Clc1ccccc1C1OC1c1ccccc1Cl (stereo not given) | -73% (inactive)
9 | O=[N+]([O-])c1cc(CCl)ccc1CCl | 84% (active)
10 | O=C1C=CC(=O)c2c(O)c(Nc3ccc(OC(F)(F)F)cc3)c(Cl)c(O)c21 | 4% (inactive)
11 | S=c1[nH]nc(Nc2ccc(Cl)cc2)s1 | -10% (inactive)
12 | Cn1ccnc1Oc1ccc(Cl)cc1 | 3% (inactive)
13 | BrCc1cccc2ccc3cccc(CBr)c3c12 | 0% (inactive)
14 | O=C1c2ccccc2-c2nc3ccccc3nc21 | 0% (inactive)
15 | CCCCCCCCCCCCCCCCCCNC | -2% (inactive)
16 | Oc1ccc(NCn2c(=S)sc3ccccc32)cc1 | 5% (inactive)
17 | O=C1C2CC[C@@H]3C(=O)C(Cl)(Cl)[C@@H]3CCC2C1(Cl)Cl (stereo not given in full) | -2% (inactive)
18 | CC[n+]1ccc2c(C)c3[nH]c4ccc(O)cc4c3c(C)c2c1 | 65% (inactive)
19 | Cc1ccc(-n2cc(-c3ccc(Cl)cc3)c(C#N)c2N)cc1 | -31% (inactive)
20 | CC(=O)[O][Bi]([c]1ccccc1)[c]1ccccc1 | 73% (active)

Row | Structure (SMILES) | growth inhibition
21 | CC1=C(SCCO)C(=O)c2ccccc2C1=O | -8% (inactive)
22 | C/C(=N\O)C1CC2C=C(C#N)C1N(Cc1ccccc1)C2 (stereo not given) | 0% (inactive)
23 | CC(Br)C(=O)c1ccc2cc(Br)c3ccccc3c2c1 (stereo not given) | 10% (inactive)
24 | Nc1nc(-c2cccnc2)cc(-c2cc(-c3cccnc3)nc(N)n2)n1 | 2% (inactive)
25 | CC(C)=CC(=O)O[C@@H]1CC(C)(C)CC2C3=CCC4[C@]56CC[C@](O)(OC5)C(C)(C)C6CC[C@@]4(C)C3(C)CC[C@]21C(=O)O (stereo not given in full) | 75% (active)
26 | CCC(C)COC(=O)c1ccc(N=Cc2ccc(C=Nc3ccc(C(=O)OCC(C)CC)cc3)cc2)cc1 (stereo not given) | -2% (inactive)
27 | Oc1cccc2c(Cl)ccnc12 | 98% (active)
28 | O=C(O)c1cccc(-c2c3ccc(=O)cc-3oc3cc(O)ccc23)c1 | 22% (inactive)
29 | CN(CCc1ccccn1)c1ccc2c(c1)Cc1ccccc1-2 | 69% (inactive)
30 | Cc1cc(S(=O)(=O)/N=C(/NN)NNc2cccc(C(F)(F)F)n2)c(S)cc1Cl | -3% (inactive)
31 | O=C1C2C(C(=O)N1c1ccc(OCc3ccccc3)cc1)C1c3ccccc3C2C2CCCCN21 (stereo not given) | 13% (inactive)
32 | Nc1ccccc1CC(O)C(=O)O (stereo not given) | 27% (inactive)
33 | O=C(O)C1CCCCC1c1c2ccc(=O)c(O)c-2oc2c(O)c(O)ccc12 (stereo not given) | -16% (inactive)
34 | Cc1ccc2ccc(O)cc2c1 | -38% (inactive)
35 | O=C1C(=O)c2ccccc2C=C1[N+](=O)[O-] | 12% (inactive)
36 | COC(=O)c1ccc(NCC2=CC(=O)C=CC2=O)cc1O | 75% (active)
37 | C(CCSC1=NCCN1)CSC1=NCCN1 (tested in a mixture with another compound) | 83% (active)
38 | N#Cc1c(N)[nH]c2ccc(Sc3ccccc3)cc12 | 23% (inactive)
39 | CCNc1nnc(CSc2nc(-c3ccccc3)c(-c3ccccc3)[nH]2)s1 | -13% (inactive)
40 | CC[C@@]1(O)C(=O)OCc2c1cc1n(c2=O)Cc2cc3c(N)cccc3nc2-1 | 88% (active)
